# Laboratory results as given in PubChem BioAssay AID1085 (Emory University Molecular Libraries Screening Center, 2008).
# The whole screen tested about 220,000 compounds, of which about 930 (0.42%) were called active. The full list was thinned out, with actives kept by preference. Values without a mark were called inactive. Cut-off read from the data, not from the text of the source: active = inhibition above about 50%; inactive = the rest.
# Target: Glycoprotein 42 (Epstein-Barr virus (strain AG876)) (UniProt Q1HVG2)
# Assay: Epstein-Barr virus gp42 inhibitors, primary screen, biochemical, uHTS, fluorescence polarization (AID 1085)
# Conditions: Fluorescence polarization binding assay, mP read-out; hits give high values; tested at 21.74 µM
# Glycoprotein 42 (Epstein-Barr virus (strain AG876)), sequence (Q1HVG2 whole entry, looked up): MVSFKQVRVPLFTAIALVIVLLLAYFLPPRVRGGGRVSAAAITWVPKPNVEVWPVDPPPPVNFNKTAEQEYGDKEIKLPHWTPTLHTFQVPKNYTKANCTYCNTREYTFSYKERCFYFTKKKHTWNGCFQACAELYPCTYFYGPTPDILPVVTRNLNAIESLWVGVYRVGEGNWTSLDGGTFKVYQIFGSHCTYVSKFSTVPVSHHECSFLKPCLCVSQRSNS
row,SMILES,inhibition
1,C(=N\N1CCN(c2ccccn2)CC1)/C1=C(N2CCOCC2)C(=C/c2ccccc2)/CC1,22.4%
2,COc1ccc(N2CCN(C(=O)/C(C#N)=C/c3ccccc3)CC2)cc1,-19%
3,CCNC(=O)CC1C(=O)N(c2ccc(OC)cc2)C(=S)N1CCc1ccncc1 (stereo unspecified),-17.4%
4,CCOc1cc(/C=C(\C#N)c2nc(-c3cccs3)c(NC(C)=O)s2)ccc1O,93.2% (active)
5,COc1ncnc2c1N=C1CC(C)(C)CC(N)=C1S2,81.4% (active)
6,O=c1cc(CO)oc(C(Nc2cccc([N+](=O)[O-])c2)c2ccccn2)c1O (stereo unspecified),-4.92%
7,COc1ccc(/C=N/NC(=O)CNC(=O)c2ccc(S(=O)(=O)N3CCCC3)cc2)c(OC)c1,-7.62%
8,COc1ccc(/C(O)=C2/C(=O)C(=O)N(CC3CCCO3)C2c2ccc(OC)c(OC)c2)cc1 (stereo unspecified),-16.4%
9,COc1ccc(-c2nn(C)c(=O)c3ccccc23)cc1CNC(=O)C1CCCCC1,-11.8%
10,Cc1cc2nc3c(=O)n(Cc4ccccc4)c(=O)[nH]c3nc2cc1N,135% (active)
11,CN(CCN1CCOCC1)Cc1nc(-c2ccc3c(c2)OCO3)no1,-2.97%
12,O=C(N/N=C/c1ccco1)c1csc2c1CCCC2,-15.1%
13,Cn1cc(CN2CCCC(CO)C2)c(-c2ccc(Oc3ccccc3)cc2)n1 (stereo unspecified),-12.6%
14,COc1cc(N2CCCC2)c(OC)cc1/C=C(/C#N)c1cccc(Br)c1,112% (active)
15,Cn1c(=O)c(=O)n(C)c2cc(S(=O)(=O)NCCN3CCN(c4ccccc4F)CC3)ccc21,-5.54%
16,CC1=C(C(=O)OCc2ccccc2)C(c2ccco2)n2ncnc2N1 (stereo unspecified),4.92%
17,Cc1cccc(NC(=O)c2sc3nc4c(c(-c5ccco5)c3c2N)CCC4)c1,-22.7%
18,COC(=O)CCCC1=CC2=CC(=O)C(C)(OC(=O)c3cccs3)C(=O)C2=CN1CC1CC1 (stereo unspecified),0.53%
19,CCN(CC)C(=O)Oc1ccc(Br)cc1C(=O)Nc1ccc(F)c(Cl)c1,-10.6%
20,CCOC(=O)c1sc(=S)n(-c2cccc(OC)c2)c1N,-17.2%
21,O=C(NC1CC1)C1=C[C@H](c2c[nH]c3ccccc23)C[C@H](OCc2ccc(CO)cc2)O1,-3.29%

row,SMILES,inhibition
1,CCCCCC(=O)Nc1ccc(C(=O)N/N=C/c2ccc([N+](=O)[O-])cc2)cc1,-19.6%
2,N#Cc1cccc(Nc2c3c(nc4ccccc24)CCCC3)c1,5.27%
3,CSCC[C@H](NC(=O)NC1CCCC1)C(=O)O,-16.3%
4,COc1ccc(/C=N/n2c(C)cc(C)cc2=O)cc1,1.02%
5,Cc1occc1C(=O)N1CCCc2ccccc21,-1.51%
6,Cc1ccc(-c2nnc(SCC(=O)N/N=C/c3cccs3)n2-c2ccc(C)cc2)cc1,-4.61%
7,O=C(N/N=C/c1ccc([N+](=O)[O-])cc1)c1c[nH]c2ccccc12,-12.7%
8,O=C(Nc1cccnc1)c1ccc(Cl)c([N+](=O)[O-])c1,-3.95%
9,CCOC(=O)/C(C#N)=C/c1ccc(N2CCN(Cc3ccccc3)CC2)cc1,128% (active)
10,COc1ccc(-c2nc(CS(=O)CC(=O)NCc3cccnc3)c(C)o2)cc1OC (stereo unspecified),-12.1%
11,CCOC(=O)Nc1ccccc1N1C(=O)c2ccccc2C1=O,-16.9%
12,CC(=O)c1ccccc1NC(=O)CC1(CC(=O)O)CCCCC1,-14.7%
13,CC(C)Oc1ccc(Oc2ccc(C(F)(F)F)cn2)cc1,6.36%
14,COC(=O)CCSc1cc([N+](=O)[O-])cc2c1c(C1OCCS1)nn2-c1ccccc1 (stereo unspecified),24.1%
15,COC(=O)c1sc(=S)n(-c2ccccc2)c1N,-22.9%
16,CCCN1CC=C2C(C#N)=C(N)C(C#N)(C#N)C(c3cc(OC)ccc3OC)C2C1 (stereo unspecified),36.5%
17,CCOC(=O)c1sc(NC(=O)CSc2nc(C)cc(C(F)(F)F)n2)c(C#N)c1C,-17.3%
18,Cc1nc2ccccc2cc1C(=O)N/N=C/c1ccc([N+](=O)[O-])cc1,-3.69%
19,COc1ccc2nc(N3CCCC(O)C3)c(C#N)cc2c1 (stereo unspecified),46.9%
20,O=C(COc1ccc(/C=N/NC(=O)c2ccc(O)cc2)cc1)Nc1ccc([N+](=O)[O-])cc1,77.5% (active)
21,CCOC(=O)N1CC=C2C(C#N)=C(N)C(C#N)(C#N)[C@H](c3cccs3)[C@H]2C1,6.62%

row,SMILES,inhibition
1,COc1cc(/C=N\Nc2nc(-c3cccs3)c(NC(C)=O)s2)ccc1O,-5.81%
2,Cc1oc2c(c1C(=O)N1CCOCC1)C(=O)c1ccccc1C2=O,-10.1%
3,Cc1cccn2c(=O)c(/C=C3\SC(=S)N(CC(C)C)C3=O)c(NCCCOC(C)C)nc12,137% (active)
4,Cc1cccc(N=Nc2c(O)[nH]c3ccc(F)cc23)c1,51.7% (active)
5,CSc1cc(C)[nH]c(=O)n1,6.61%
6,CCO[C@H]1OC(C(=O)N2CCCCCCC2)=C[C@@H](c2ccc(C(F)(F)F)cc2)[C@@H]1CCCO,116% (active)
7,O=C(Oc1c(-c2ccco2)oc2ccccc2c1=O)c1cccnc1,-4.14%
8,O=C(Cc1ccc(Br)cc1)N1CCN(c2ccccn2)CC1,4.9%
9,Cc1ccc(-c2nc(SCC(=O)Nc3ccccc3OC(F)F)c3c(C)c(C(=O)O)sc3n2)cc1,92.6% (active)
10,C=CCn1c(SCC(=O)Nc2nc3ccccc3s2)nnc1-c1ccccc1O,-0.36%
11,CC(=O)Nc1cccc(Oc2cc(C#N)c(C#N)cc2N2CCOCC2)c1,-5.04%
12,CCN(CC)P(=O)(Nc1ccc(SC(F)F)cc1)c1ccc(N(C)C)cc1NC(=O)c1ccco1 (stereo unspecified),-14.5%
13,CN1CCN(CCCCOc2ccccc2-c2ccccc2)CC1,-24.1%
14,CNC(=O)c1ccsc1NC(=O)c1ccc(S(=O)(=O)N2CCc3ccccc32)cc1,0.14%
15,CCOC(=O)c1ccc[n+](CC(=O)Nc2ccccc2OC(F)F)c1,-15.4%
16,Cc1cc(N2CCN(S(=O)(=O)c3ccc(C)c(C)c3)CC2)c2ccccc2n1,12.3%
17,Cc1ccc(NC(=S)Nc2ncccc2C)c(C)c1,-9.14%
18,CCN(CC(=O)Nc1ccc(S(=O)(=O)N2CCCC2)cc1)CC(=O)Nc1cccc(OC)c1,-7.32%
19,CCNc1nc(N)nc(-c2cc(Cl)ccc2OC)n1,-10.6%
